Measured values taken from the supplement of paper PMC10849652.
About 8,800 targets were measured; listed, in parts, are those with a hit and a random draw of the rest. About 0.5% of all pairs of compound and target were hits. Values without a mark were called inactive.

Key:
Test in all cases: log2 fold change, soluble protein after heating vs DMSO (PISA); higher = thermal stabilisation; K562 lysate, 10 uM; active = over 0.2 and 3.5 SD of the protein, either way, in both replicates (recomputed)
lapatinib = compound: CS(=O)(=O)CCNCc1ccc(-c2ccc3ncnc(Nc4ccc(OCc5cccc(F)c5)c(Cl)c4)c3c2)o1 [lapatinib]
Summary of the method: (§1)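 The values are log-two fold changes in thermal stability compared with solvent controls and come from duplicates. They were obtained by TMTpro 16plex LC-MS/MS, with channel sums equalised, on the supernatant after 21,000xg for 90 min. That supernatant came from crude K562 extract at 1 mg/mL protein treated with 10 μM compound for 30 min, heated for 3 min across 48°C-58°C, pooled and brought to 0.5% NP-40 at 4°C.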

pictilisib = compound: CS(=O)(=O)N1CCN(Cc2cc3nc(-c4cccc5[nH]ncc45)nc(N4CCOCC4)c3s2)CC1 [pictilisib]
Summary of the method: as §1

crizotinib = compound: C[C@@H](Oc1cc(-c2cnn(C3CCNCC3)c2)cnc1N)c1c(Cl)ccc(F)c1Cl [crizotinib]
Summary of the method: as §1

[1] = compound: C[C@H](C1=CC=C(C=C1)C(=O)NC2=C3C=CNC3=NC=C2)N
Summary of the method: as §1

duvelisib = compound: C[C@H](Nc1ncnc2nc[nH]c12)c1cc2cccc(Cl)c2c(=O)n1-c1ccccc1 [duvelisib]
Summary of the method: as §1

gandotinib = compound: Cc1cc(Nc2cc(CN3CCOCC3)c3nc(C)c(Cc4ccc(Cl)cc4F)n3n2)n[nH]1 [gandotinib]
Summary of the method: as §1

tozasertib = compound: Cc1cc(Nc2cc(N3CCN(C)CC3)nc(Sc3ccc(NC(=O)C4CC4)cc3)n2)n[nH]1 [tozasertib]
Summary of the method: as §1

doramapimod = compound: Cc1ccc(-n2nc(C(C)(C)C)cc2NC(=O)Nc2ccc(OCCN3CCOCC3)c3ccccc23)cc1 [doramapimod]
Summary of the method: as §1

bafetinib = compound: Cc1ccc(NC(=O)c2ccc(CN3CC[C@H](N(C)C)C3)c(C(F)(F)F)c2)cc1Nc1nccc(-c2cncnc2)n1 [bafetinib]
Summary of the method: as §1

[2] = compound: Cc1cccc(CC(=O)N2CCc3c2ccc(-c2cn(C)c4ncnc(N)c24)c3F)n1
Summary of the method: as §1

UniProt Q9Y4P8, sequence (Q9Y4P8 whole entry, looked up): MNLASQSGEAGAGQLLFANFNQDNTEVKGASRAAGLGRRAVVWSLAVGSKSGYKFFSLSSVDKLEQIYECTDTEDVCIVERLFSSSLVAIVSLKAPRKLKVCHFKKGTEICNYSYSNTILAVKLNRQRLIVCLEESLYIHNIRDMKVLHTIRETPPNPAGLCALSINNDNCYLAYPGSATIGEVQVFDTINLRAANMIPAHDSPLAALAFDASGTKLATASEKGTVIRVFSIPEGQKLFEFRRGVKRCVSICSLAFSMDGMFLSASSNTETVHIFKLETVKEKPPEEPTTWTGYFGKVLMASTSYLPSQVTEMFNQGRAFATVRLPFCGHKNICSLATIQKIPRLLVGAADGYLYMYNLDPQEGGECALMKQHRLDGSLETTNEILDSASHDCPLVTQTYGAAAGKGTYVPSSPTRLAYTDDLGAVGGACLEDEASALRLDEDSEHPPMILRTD
UniProt Q15776, sequence (Q15776 whole entry, looked up): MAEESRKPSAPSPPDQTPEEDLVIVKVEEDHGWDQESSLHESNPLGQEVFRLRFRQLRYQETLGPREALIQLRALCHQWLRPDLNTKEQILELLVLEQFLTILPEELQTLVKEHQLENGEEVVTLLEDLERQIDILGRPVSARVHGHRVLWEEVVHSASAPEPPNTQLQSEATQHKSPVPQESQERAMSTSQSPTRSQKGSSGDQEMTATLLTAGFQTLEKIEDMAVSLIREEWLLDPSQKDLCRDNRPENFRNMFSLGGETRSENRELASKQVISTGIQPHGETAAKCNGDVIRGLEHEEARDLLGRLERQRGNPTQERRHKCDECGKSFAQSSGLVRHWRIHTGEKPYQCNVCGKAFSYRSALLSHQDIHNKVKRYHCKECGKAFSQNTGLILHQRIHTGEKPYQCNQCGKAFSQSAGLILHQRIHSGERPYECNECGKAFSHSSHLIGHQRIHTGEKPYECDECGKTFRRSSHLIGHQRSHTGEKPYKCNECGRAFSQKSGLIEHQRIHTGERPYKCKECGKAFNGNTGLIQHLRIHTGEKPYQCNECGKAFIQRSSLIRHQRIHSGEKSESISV
UniProt P46939, sequence (P46939 whole entry, looked up): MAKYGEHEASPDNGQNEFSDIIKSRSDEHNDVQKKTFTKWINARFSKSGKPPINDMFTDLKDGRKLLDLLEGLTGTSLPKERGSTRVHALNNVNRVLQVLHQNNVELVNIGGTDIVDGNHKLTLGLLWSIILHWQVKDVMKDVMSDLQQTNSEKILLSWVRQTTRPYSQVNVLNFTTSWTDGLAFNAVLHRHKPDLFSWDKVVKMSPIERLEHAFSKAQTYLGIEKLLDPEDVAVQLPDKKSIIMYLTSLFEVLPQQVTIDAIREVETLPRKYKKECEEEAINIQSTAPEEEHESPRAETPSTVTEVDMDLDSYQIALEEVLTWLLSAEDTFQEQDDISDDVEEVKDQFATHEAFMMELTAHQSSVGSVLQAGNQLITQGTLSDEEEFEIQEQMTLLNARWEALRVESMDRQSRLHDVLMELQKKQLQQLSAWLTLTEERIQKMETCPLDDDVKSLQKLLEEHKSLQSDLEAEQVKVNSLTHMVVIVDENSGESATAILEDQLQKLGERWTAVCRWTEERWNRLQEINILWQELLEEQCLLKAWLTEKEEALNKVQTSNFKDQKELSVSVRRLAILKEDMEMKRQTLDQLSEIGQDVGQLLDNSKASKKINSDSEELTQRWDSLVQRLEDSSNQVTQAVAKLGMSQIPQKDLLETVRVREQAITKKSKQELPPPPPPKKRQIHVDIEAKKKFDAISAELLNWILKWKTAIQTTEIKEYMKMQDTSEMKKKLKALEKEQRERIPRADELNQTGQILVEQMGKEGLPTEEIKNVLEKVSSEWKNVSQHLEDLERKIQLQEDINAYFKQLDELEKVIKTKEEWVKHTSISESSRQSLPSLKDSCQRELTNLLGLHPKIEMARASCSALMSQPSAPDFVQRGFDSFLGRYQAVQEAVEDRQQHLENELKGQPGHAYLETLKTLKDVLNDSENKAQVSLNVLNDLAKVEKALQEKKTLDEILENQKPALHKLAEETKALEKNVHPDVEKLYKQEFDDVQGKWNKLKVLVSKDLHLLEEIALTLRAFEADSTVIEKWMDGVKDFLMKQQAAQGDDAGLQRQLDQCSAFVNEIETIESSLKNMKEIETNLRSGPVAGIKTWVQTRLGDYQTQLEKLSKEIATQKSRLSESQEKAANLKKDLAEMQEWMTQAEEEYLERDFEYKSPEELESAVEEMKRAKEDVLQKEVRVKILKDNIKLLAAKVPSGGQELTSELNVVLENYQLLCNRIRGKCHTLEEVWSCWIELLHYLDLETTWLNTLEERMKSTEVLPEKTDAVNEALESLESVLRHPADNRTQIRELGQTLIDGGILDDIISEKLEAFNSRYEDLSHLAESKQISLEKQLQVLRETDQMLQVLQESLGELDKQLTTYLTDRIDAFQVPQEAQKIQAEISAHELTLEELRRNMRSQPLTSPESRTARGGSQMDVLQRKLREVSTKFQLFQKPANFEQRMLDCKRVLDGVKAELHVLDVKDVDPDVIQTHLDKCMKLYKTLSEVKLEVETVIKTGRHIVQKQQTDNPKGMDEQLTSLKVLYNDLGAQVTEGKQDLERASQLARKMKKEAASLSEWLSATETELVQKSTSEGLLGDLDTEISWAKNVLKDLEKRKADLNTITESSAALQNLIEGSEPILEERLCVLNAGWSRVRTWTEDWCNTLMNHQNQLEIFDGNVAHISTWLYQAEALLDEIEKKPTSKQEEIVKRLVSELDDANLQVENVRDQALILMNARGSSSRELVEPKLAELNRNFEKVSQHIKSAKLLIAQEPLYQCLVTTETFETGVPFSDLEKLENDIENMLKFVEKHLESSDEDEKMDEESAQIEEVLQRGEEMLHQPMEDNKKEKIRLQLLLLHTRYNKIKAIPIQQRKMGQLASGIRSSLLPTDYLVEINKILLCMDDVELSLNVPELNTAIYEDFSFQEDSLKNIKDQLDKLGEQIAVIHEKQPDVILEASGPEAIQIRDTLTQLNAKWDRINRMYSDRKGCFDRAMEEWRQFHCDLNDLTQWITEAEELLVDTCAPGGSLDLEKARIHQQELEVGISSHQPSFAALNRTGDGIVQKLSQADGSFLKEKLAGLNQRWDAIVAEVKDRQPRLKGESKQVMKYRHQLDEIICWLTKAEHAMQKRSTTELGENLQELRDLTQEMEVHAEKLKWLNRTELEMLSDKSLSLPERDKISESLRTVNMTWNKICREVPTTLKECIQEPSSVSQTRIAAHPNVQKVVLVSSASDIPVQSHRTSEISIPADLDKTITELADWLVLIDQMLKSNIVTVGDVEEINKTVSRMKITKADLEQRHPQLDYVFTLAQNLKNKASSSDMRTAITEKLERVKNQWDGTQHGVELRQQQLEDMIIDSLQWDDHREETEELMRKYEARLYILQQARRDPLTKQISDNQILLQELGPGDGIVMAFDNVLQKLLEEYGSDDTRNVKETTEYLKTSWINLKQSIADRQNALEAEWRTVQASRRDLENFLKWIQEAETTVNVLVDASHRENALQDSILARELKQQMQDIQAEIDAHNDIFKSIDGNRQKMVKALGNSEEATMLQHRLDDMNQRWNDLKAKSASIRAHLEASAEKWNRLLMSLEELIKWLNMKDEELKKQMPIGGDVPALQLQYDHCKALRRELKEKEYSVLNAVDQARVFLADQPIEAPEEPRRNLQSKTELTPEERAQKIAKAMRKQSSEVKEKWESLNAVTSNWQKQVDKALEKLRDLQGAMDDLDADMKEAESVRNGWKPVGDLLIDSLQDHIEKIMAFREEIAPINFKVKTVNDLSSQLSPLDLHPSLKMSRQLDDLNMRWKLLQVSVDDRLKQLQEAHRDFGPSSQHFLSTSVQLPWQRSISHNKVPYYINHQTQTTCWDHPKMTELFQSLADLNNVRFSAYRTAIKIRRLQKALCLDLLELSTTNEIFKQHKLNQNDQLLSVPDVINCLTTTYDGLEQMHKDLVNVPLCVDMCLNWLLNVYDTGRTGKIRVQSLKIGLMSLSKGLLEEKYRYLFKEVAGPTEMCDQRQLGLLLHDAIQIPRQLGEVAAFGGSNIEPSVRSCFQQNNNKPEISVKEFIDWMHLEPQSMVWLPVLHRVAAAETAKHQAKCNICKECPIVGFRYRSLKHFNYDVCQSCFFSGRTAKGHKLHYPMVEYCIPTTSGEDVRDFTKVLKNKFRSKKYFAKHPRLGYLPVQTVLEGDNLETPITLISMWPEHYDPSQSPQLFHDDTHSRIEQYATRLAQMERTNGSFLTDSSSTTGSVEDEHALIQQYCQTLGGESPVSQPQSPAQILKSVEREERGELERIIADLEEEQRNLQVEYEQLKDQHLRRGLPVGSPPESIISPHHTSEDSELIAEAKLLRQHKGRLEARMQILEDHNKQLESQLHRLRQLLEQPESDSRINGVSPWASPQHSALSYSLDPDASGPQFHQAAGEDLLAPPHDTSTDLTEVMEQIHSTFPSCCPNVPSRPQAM
UniProt Q9NQW7, sequence (Q9NQW7 whole entry, looked up): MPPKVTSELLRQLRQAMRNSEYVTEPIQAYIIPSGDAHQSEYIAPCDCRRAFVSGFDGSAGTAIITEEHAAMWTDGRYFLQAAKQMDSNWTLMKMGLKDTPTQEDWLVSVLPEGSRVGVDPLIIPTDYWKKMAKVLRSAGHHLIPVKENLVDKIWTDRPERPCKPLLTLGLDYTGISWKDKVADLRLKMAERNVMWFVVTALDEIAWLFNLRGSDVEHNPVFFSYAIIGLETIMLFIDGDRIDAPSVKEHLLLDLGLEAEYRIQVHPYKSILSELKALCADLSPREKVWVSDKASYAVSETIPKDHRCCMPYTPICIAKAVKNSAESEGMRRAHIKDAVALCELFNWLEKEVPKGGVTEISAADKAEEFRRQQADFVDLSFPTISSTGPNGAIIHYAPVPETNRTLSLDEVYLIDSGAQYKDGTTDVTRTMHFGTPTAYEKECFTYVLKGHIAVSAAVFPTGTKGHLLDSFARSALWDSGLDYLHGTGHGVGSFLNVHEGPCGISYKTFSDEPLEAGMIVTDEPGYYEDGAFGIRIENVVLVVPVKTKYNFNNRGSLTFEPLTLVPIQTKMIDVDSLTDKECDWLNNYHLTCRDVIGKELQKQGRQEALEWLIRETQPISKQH

Row | Target | log2 fold change (lapatinib) | log2 fold change (pictilisib) | log2 fold change (crizotinib) | log2 fold change [1] | log2 fold change (duvelisib) | log2 fold change (gandotinib) | log2 fold change (tozasertib) | log2 fold change (doramapimod) | log2 fold change (bafetinib) | log2 fold change [2]
1 | ZFYVE19 (UniProt Q96K21) | 0.042 | 0.017 | 0.007 | -0.125 | -0.005 | 0.085 | 0.046 | -0.029 | 0 | 0.149
2 | ULK3 isoform 4 (UniProt Q6PHR2) | 0.059 | -0.008 | -0.088 | 0.113 | 0.065 | -0.08 | 0.059 | -0.15 | 0.041 | 0.354
3 | WDR6 (UniProt Q9NNW5) | -0.023 | -0.03 | -0.049 | -0.05 | -0.005 | -0.007 | -0.013 | -0.007 | -0.022 | 0.024
4 | WDCP (UniProt Q9H6R7) | -0.048 | 0.017 | -0.079 | 0.022 | 0.038 | -0.058 | -0.03 | -0.02 | -0.027 | 0.002
5 | XPNPEP1 isoform 3 (UniProt Q9NQW7) | -0.017 | -0.02 | -0.008 | 0.001 | 0.049 | 0.002 | -0.024 | -0.003 | -0.021 | 0.018
6 | ZZEF1 (UniProt O43149) | -0.023 | -0.024 | -0.092 | -0.113 | 0.028 | 0.038 | -0.011 | 0.029 | -0.083 | 0.123
7 | VANGL1 (UniProt Q8TAA9) | 0.047 | -0.071 | 0.031 | 0.07 | 0.099 | 0.004 | 0.016 | -0.043 | 0.016 | 0.084
8 | YRDC (UniProt Q86U90) | -0.028 | -0.038 | -0.047 | -0.039 | 0.018 | 0.055 | 0.027 | 0.035 | 0.022 | 0.01
9 | USP3 (UniProt Q9Y6I4) | -0.016 | 0.001 | -0.033 | 0.031 | 0.01 | -0.056 | 0.021 | -0.03 | 0.01 | -0.04
10 | ZNF598 isoform 3 (UniProt Q86UK7) | 0.027 | 0.005 | 0.006 | -0.01 | -0.01 | 0.023 | 0.048 | 0.024 | -0.012 | 0.015
11 | ZKSCAN8 (UniProt Q15776) | 0.08 |  | -0.151 |  | 0.068 |  | -0.014 | 0.082 |  | 
12 | WEE1 (UniProt P30291) | -0.034 | -0.047 | -0.141 |  | 0.033 |  | 0.011 | 0.183 | 0.068 | 
13 | VASN (UniProt Q6EMK4) |  |  |  |  | -0.119 |  | 0.08 |  |  | 
14 | WAS (UniProt P42768) |  | -0.027 |  | -0.16 | -0.194 | -0.057 | -0.127 |  | -0.065 | 0.103
15 | USP22 (UniProt Q9UPT9) |  | 0.001 | -0.072 | 0.004 | -0.006 | -0.148 | 0.036 | -0.029 | -0.032 | 0.019
16 | WIPI2 isoform 6 (UniProt Q9Y4P8) |  | -0.102 |  | 0.025 |  | 0.181 |  |  | -0.013 | -0.089
17 | VPS54 (UniProt Q9P1Q0) | -0.018 | 0.068 | -0.296 | -0.263 | -0.012 | 0.399 | 0.047 | 0.066 | 0.431 | 0.395

Row | Target | log2 fold change (lapatinib) | log2 fold change (pictilisib) | log2 fold change (crizotinib) | log2 fold change [1] | log2 fold change (duvelisib) | log2 fold change (gandotinib) | log2 fold change (tozasertib) | log2 fold change (doramapimod) | log2 fold change (bafetinib) | log2 fold change [2]
18 | ZNF146 (UniProt Q15072) |  |  |  |  | -0.018 |  |  |  |  | 
19 | ZSWIM8 isoform 4 (UniProt A7E2V4) |  | -0.253 | 0.027 | -0.027 | -0.145 | -0.153 | 0.169 | -0.084 | -0.257 | 0.205
20 | WAC isoform 5 (UniProt Q9BTA9) |  |  |  |  | 0.226 |  |  |  |  | 
21 | ZNF281 (UniProt Q9Y2X9) |  |  | 0.003 |  | 0.029 |  |  | 0.02 |  | 
22 | ZDHHC17 (UniProt Q8IUH5) | 0.042 |  | 0.098 | -0.778 (active) | -0.301 | 0.037 | -0.025 | 0.11 |  | 0.17
23 | ZFYVE19 isoform 3 (UniProt Q96K21) | 0.114 | -0.02 |  |  |  |  |  |  | -0.013 | 
24 | ZYG11A (UniProt Q6WRX3) | -0.301 | 0.031 |  | -0.306 |  | 0.192 |  |  | -0.378 | 0.323
25 | ZSCAN21 (UniProt Q9Y5A6) |  |  |  | -0.131 |  | -0.108 | -0.001 |  |  | 0.068
26 | VASP (UniProt P50552) | -0.006 | 0.004 | 0.007 | -0.017 | 0.047 | 0.005 | 0.019 | -0.004 | 0.136 | 0.009
27 | ZBTB40 (UniProt Q9NUA8) | 0.022 |  | 0.036 | -0.249 | 0.018 | 0.219 |  | -0.02 |  | 0.004
28 | WSB1 (UniProt Q9Y6I7) |  |  |  | 0.12 | -0.137 | -1.11 (active) |  |  |  | -0.674
29 | UTRN isoform 2 (UniProt P46939) |  | 0.01 |  | -0.009 |  | 0.04 | -0.077 |  | -0.175 | -0.018
30 | ZNF652 (UniProt Q9Y2D9) |  |  | -0.007 |  |  |  |  | 0 |  | 
31 | VHL (UniProt P40337) |  | -0.003 | 0.017 | -0.538 (active) | 0.148 | -0.08 | 0 | -0.011 | 0.092 | -0.021
32 | ZNF845 (UniProt Q96IR2) | 0.012 | -0.013 | 0.018 | -0.069 | -0.023 | 0.015 |  | 0.16 | -0.031 | 0.017
33 | ZNF644 (UniProt Q9H582) |  | -0.133 | -0.026 | 0.04 | -0.069 | -0.015 | 0.015 | 0.037 | -0.165 | 0.086
